Assay results published in PubChem BioAssay (Tox21).
Where “and” joins values, the source holds several entries; their conditions need not be identical. Identical values can stand only once. Inconclusive results are not listed. Entries that show only a call come without a potency. Unmarked numbers belong to inactive results. Calls of active or inactive are those of the source. Calls come from the whole dose curve; as a rule, active = well fitted activation curve with a large enough effect in the repeat runs; inconclusive = weak or mixed curves; inactive = flat fitted curve, though single readings scatter.

Test: A CellTox Green Cytotoxicity Assay to monitor cytotoxicity in HepG2 cells - 32 hour (AID 1224883); note: nearly all actives have a fitted effect of over 50% in size
Details: CellTox Green fluorescence; series mostly up to 76.8 µM
Description: National Center for Advancing Translational Sciences [NCATS]
NIH Chemical Genomics Center [NCGC]
U.S. Environmental Protection Agency [EPA]
National Institutes of Environmental Health Sciences [NIEHS]
National Toxicology Program [NTP]
Cell-based models are critical for drug discovery. Determining the natural cytotoxic effects resulting from test compounds is an essential research activity. A CellTox Green Cytotoxicity Assay to monitor cytotoxicity in real time of continues cell culture during 40 hours of the compound treatment was used to screen Tox21 10K library compounds in HepG2 cells. CellTox Green Cytotoxicity Assay is a nonlytic, homogeneous, biofluorescent method to measure cytotoxicity in cell culture after experimental manipulation. The assay system uses a proprietary asymmetric cyanine dye that is excluded from viable cells but preferentially stains the dead cell's DNA. […] Viable cells produce no appreciable increases in fluorescence. Therefore, the fluorescence signal produced by the binding interaction with dead cell DNA is proportional to cytotoxicity.
The mixture of HepG2 cell suspension and reagents were dispensed at 600cells/6 ul/well in 1536-well tissue culture treated black solid bottom plates using a Multidrop dispenser. After the assay plates were incubated at a 37 C/5% CO2 incubator for 5 hours, 23 nL of compounds dissolved in DMSO, positive and negative controls was transferred to the assay plate by a pintool work station. The plates were incubated at 37 C for 40 hours. The fluorescence intensity were measured at 0h, 8h, 16h, 24h, 32h and 40h time points using ViewLux plate reader during compound treatment.
Potency is the fitted concentration of half-maximal effect.

SMILES	Potency	cytotoxicity increase
Nc1ccccc1C(=O)OCCc1ccccc1	21.9 µM (active)	–
ClCc1ccccc1Cl	inactive	–
CC(Oc1cc(Cl)c(Cl)cc1Cl)C(=O)O (stereo not given)	inactive	–
O=C(O)C(F)(F)C(F)(F)C(F)(F)C(F)(F)C(F)(F)C(F)(F)C(F)(F)C(F)(F)F	inactive	–
COC(=O)Cc1ccccc1	inactive	–
O=C(N/N=C/c1ccc([N+](=O)[O-])o1)c1cc([N+](=O)[O-])cc([N+](=O)[O-])c1O	inactive	–
COc1ccc(C(O)(c2cncnc2)C2CC2)cc1 (stereo not given)	inactive	–
O=C=NC1CCCCC1	inactive	–
Clc1ccccc1	inactive	–
C[N+]1(CCC(C(N)=O)(c2ccccc2)c2ccccc2)CCCCC1	inactive	–
Cc1ccccc1	inactive	–
CC(C)(C)CC(C)(C)c1ccc(O)cc1	27.5 µM (active) and 15.1 µM (active)	–
O=C(O)C(O)C(O)C(=O)O (stereo not given)	inactive	–
CC(Cc1ccccc1)NCc1ccccc1Cl (stereo not given)	inactive	–
CCOP(=O)(O)C(N)=O	inactive	–
CCCN(CCC)c1c([N+](=O)[O-])cc(C(C)C)cc1[N+](=O)[O-]	inactive	–
CN1CC[C@]23c4c5ccc(O)c4O[C@H]2[C@@H](O)C=C[C@H]3[C@H]1C5	inactive	–
CCOC(=O)NC(O)C(Cl)(Cl)Cl (stereo not given)	inactive	–
CC(C)(c1ccccc1)c1cc(-n2nc3ccccc3n2)c(O)c(C(C)(C)c2ccccc2)c1	inactive	–
O=C(Cc1ccccc1)OCCc1ccccc1	inactive	–

SMILES	Potency	cytotoxicity increase
O=C(O)C(F)(F)C(F)(F)C(F)(F)C(F)(F)C(F)(F)F	inactive	–
C=C(C)C(=O)OCCCCOC(=O)C(=C)C	inactive	–
CCN(C(C)=O)c1cccc(-c2ccnc3c(C#N)cnn23)c1	inactive	–
CCOC(=O)c1cncn1C(C)c1ccccc1 (stereo not given)	inactive	–
NP(N)(=O)NC(=O)c1ccc(F)cc1	inactive	–
COc1ccccc1N1CCNCC1	inactive	–
C[C@H]1[C@@H]2Cc3ccc(O)cc3[C@@]1(C)CCN2C	inactive	–
Oc1cccc(Cl)c1	inactive	–
C[N+](C)(C)CCOC(=O)C(O)(c1ccccc1)c1ccccc1	inactive	–
Cc1nnc(-c2ccccc2)c(=O)n1N	inactive	–
CC(C)C1(C)N=C(c2ncccc2C(=O)O)NC1=O (stereo not given)	inactive	–
C=CCSSCC=C	inactive	–
CC(O)CN1CCN(CC(=O)[O-])CCN(CC(=O)[O-])CCN(CC(=O)[O-])CC1.[Gd+3] (stereo not given)	inactive	–
CCC1(C2=NCCN2)Cc2ccccc2O1 (stereo not given)	inactive	–
COCc1cnc(C2=NC(C)(C(C)C)C(=O)N2)c(C(=O)O)c1 (stereo not given)	inactive	–
CCCCCCCCCCCCN=C(N)N	–	-4.96% [at 2.72 µM]
CCOP(=S)(OCC)Oc1ccc(S(C)=O)cc1 (stereo not given)	inactive	–
CN1CC[C@]23c4c5ccc(O)c4O[C@H]2[C@@H](O)CC[C@H]3[C@H]1C5	inactive	–
COc1ccc2c(c1OC)C(=O)O[C@H]2[C@@H]1c2cc3c(cc2CCN1C)OCO3	inactive	–
[Cl-].[Cl-].[Hg+2]	24.4 µM (active) and 3.09 µM (active)	–
